# According to PubChem BioAssay (NCI):
# Values joined by “and” are separate entries in the source; they are usually repeats but may differ in a detail not shown here. Equal values may be shown once. Compounds without any hit were thinned out: in the full panel of roughly 79,000, 15% have a hit. Active and inactive are the calls of the source. No stated cut-off is given here; in the data, active means growth inhibition above about 70%; inactive means the rest.
# Tests used:
# [1] = NCI Yeast Anticancer Drug Screen. Data for the rad50 strain (AID 155);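 further: 0% = growth of vehicle-only cultures of the same strain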; details: S. cerevisiae rad50 strain growth inhibition; at 50.0 µM; active compounds read high
# In short: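 Cells are treated with compound, grown, and their growth is then scored against vehicle-only cultures of the same repair-deficient yeast strain.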
# [2] = NCI Yeast Anticancer Drug Screen. Data for the mec2-1 strain (AID 157); details: S. cerevisiae mec2-1 strain, at 50.0 µM, active compounds read high
# In short: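 Growth inhibition is read against vehicle-treated controls after compound exposure of the mec2-1 yeast strain, which is defective in DNA damage repair or cell cycle control.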
# [3] = NCI Yeast Anticancer Drug Screen. Data for the sgs1 mgt1 strain (AID 161);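 further: 0% = growth of cultures given vehicle only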; details: S. cerevisiae sgs1 mgt1 strain, at 50.0 µM, active compounds read high
# In short: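 Growth of a repair-deficient yeast mutant was monitored after compound treatment and expressed as inhibition relative to vehicle-treated cultures.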
# [4] = NCI Yeast Anticancer Drug Screen. Data for the cln2 rad14 strain (AID 165);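 further: 0% = growth equal to vehicle treated cultures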; details: S. cerevisiae cln2 rad14 strain, at 50.0 µM, active compounds read high
# In short: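 Growth inhibition, relative to vehicle-treated controls, is the read-out. The test organism is a yeast strain with defined genetic alterations, cln2 rad14.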
# [5] = NCI Yeast Anticancer Drug Screen. Data for the bub3 strain (AID 167); details: S. cerevisiae bub3 mutant strain, at 50.0 µM, active compounds read high
# In short: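 Part of a panel of yeast mutants defective in DNA damage repair or cell cycle regulation. Each strain is grown with compound, and inhibition is calculated relative to solvent-treated cultures.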
# [6] = NCI Yeast Anticancer Drug Screen. Data for the mlh1 rad18 strain (AID 175); details: S. cerevisiae mlh1 rad18 strain growth inhibition; at 50.0 µM; active compounds read high
# In short: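 Cells of a genetically altered yeast strain, deficient in DNA damage repair, were treated with compound. Their growth was then compared with that of vehicle-treated cultures to give inhibition.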
Compound,growth inhibition [1],growth inhibition [2],growth inhibition [3],growth inhibition [4],growth inhibition [5],growth inhibition [6]
S=C=Nc1ccccn1,9.9% (inactive),3.35% (inactive),22.1% (inactive),7.8% (inactive),30.6% (inactive),21.9% (inactive)
CC(C)NCC(=O)c1ccc(O)c(O)c1,4.9% (inactive) and -5.1% (inactive),-19.3% (inactive) and 4.45% (inactive),-21.8% (inactive),-7.25% (inactive),-26.1% (inactive),7.7% (inactive) and -10.9% (inactive)
O=C([O-])C(F)(F)C(F)(F)F.[C-]#[O+].[C-]#[O+].[C-]#[O+].[C-]#[O+].[C-]#[O+].[Mn],-8% (inactive),-29% (inactive),3.65% (inactive),0% (inactive),0.25% (inactive),-7.25% (inactive)
O=[N+]([O-])c1cc(Cl)ccc1O,0.2% (inactive),-5.65% (inactive),-6.5% (inactive),14.2% (inactive),-7.15% (inactive),3.75% (inactive)
CC(=O)OCCCn1nc(COC(N)=O)c2c1CC(C)CC2=O (stereo not given),1% (inactive),-11.3% (inactive),-8.25% (inactive),-4.35% (inactive),-14.8% (inactive),3.65% (inactive)
CC(C)C(Br)C(N)=O (stereo not given),-36.1% (inactive),-31.1% (inactive),9.75% (inactive),-24.6% (inactive),-2.85% (inactive),-14.8% (inactive)
Clc1ccc2c(c1)Cc1cc(N(CCBr)CCBr)ccc1-2,24.8% (inactive),13.1% (inactive),40% (inactive),46.6% (inactive),12.4% (inactive),47.1% (inactive)
O=C(c1ccccc1)C1C(C(=O)c2ccccc2)N1C1CCCCC1 (stereo not given),81.8% (active),32% (inactive),14.8% (inactive),2.3% (inactive),84.5% (active),80.8% (active)
O=C(O)C(O)(c1ccccc1)C1CCCCC1 (stereo not given),1% (inactive) and 8.5% (inactive),-19.5% (inactive) and 5.45% (inactive),-2.1% (inactive) and -8.8% (inactive),18.6% (inactive) and -7.65% (inactive),-30.9% (inactive) and 0.6% (inactive),-1.6% (inactive) and -2.85% (inactive)
NC(Cc1ccccc1)c1ccccc1 (stereo not given) (tested in a mixture with another compound),0.6% (inactive),-17.4% (inactive),-6.4% (inactive),9.7% (inactive),2.6% (inactive),2.55% (inactive)
Cc1[nH]c2cc([N+](=O)[O-])ccc2c1[N+](=O)[O-],44.6% (inactive) and 36.9% (inactive),32.2% (inactive) and 25.4% (inactive),26% (inactive) and 38.3% (inactive),24.9% (inactive) and 9.1% (inactive),-4.65% (inactive) and -4.55% (inactive),59% (inactive) and 41.8% (inactive)
O=NNc1ncc(Cl)cc1Cl,4.9% (inactive),-23.8% (inactive),-6.05% (inactive),-4.7% (inactive),14.2% (inactive),8.65% (inactive)
CCCCCCCCCCCCC(=O)O.[Pb],1.45% (inactive),10.2% (inactive),-14.4% (inactive),24.2% (inactive),-2.05% (inactive),3.35% (inactive)
CCOP(=O)(OCC)C(C)(C)OC(=O)NC(F)(F)F,-18.7% (inactive),-15.2% (inactive),-2.25% (inactive),5.25% (inactive),-10.1% (inactive),3% (inactive)
CCNC(=O)C(C)Br (stereo not given),19.4% (inactive),13.1% (inactive),23.5% (inactive),-3.55% (inactive),6.5% (inactive),23.9% (inactive)
COc1ccc(-c2c[se]c(=S)s2)cc1,24.1% (inactive),10.8% (inactive),-7.35% (inactive),-33.5% (inactive),4.2% (inactive),11.3% (inactive)
OCC(S)CS.[Sb] (stereo not given),21.1% (inactive),19.1% (inactive),29.8% (inactive),41% (inactive),44% (inactive),42% (inactive)
CC1CCC2[S][Sn]3([NH]C2C1)[NH]C1CC(C)CCC1[S]3 (stereo not given),97% (active),96.5% (active),99.1% (active),95.8% (active),98.2% (active),96.5% (active)

Compound,growth inhibition [1],growth inhibition [2],growth inhibition [3],growth inhibition [4],growth inhibition [5],growth inhibition [6]
C1CSCCO1.[Cu+2].[O-][Cl+3]([O-])([O-])O,-7.6% (inactive),-10.6% (inactive),-0.4% (inactive),-36.8% (inactive),-37% (inactive),-13.8% (inactive)
O=C(C1C(c2ccccc2)N1C1CCCCC1)C1C(c2ccccc2)N1C1CCCCC1 (stereo not given),6% (inactive),17.9% (inactive),10.6% (inactive),-5.1% (inactive),-10.5% (inactive),8.7% (inactive)
COP(=O)(OC)C(=O)c1ccccc1,-11.6% (inactive),-17.2% (inactive),-7.8% (inactive),-31.9% (inactive),-23.8% (inactive),-16.1% (inactive)
ClCCN(CCCl)Cc1c2ccccc2cc2c1ccc1ccccc12,48.5% (inactive),9.2% (inactive),46.8% (inactive),-38.3% (inactive),-2.5% (inactive),65.5% (inactive)
CN1c2ccccc2NP1(=S)c1ccccc1 (stereo not given),69.5% (inactive),80% (active),95.2% (active),40.5% (inactive),55.9% (inactive),83.2% (active)
O=C(NC(=S)N1CC1)c1ccccc1,-13.9% (inactive),-43.4% (inactive),-7% (inactive),-7.8% (inactive),-26.4% (inactive),-36.3% (inactive)
CNC(C)Cc1ccccc1OC (stereo not given) (tested in a mixture with another compound),-14.8% (inactive),1.9% (inactive),4.15% (inactive),-35.9% (inactive),9.55% (inactive),-7.7% (inactive)
CN(C)CCC(=O)c1ccccc1,3.05% (inactive) and -40.5% (inactive),0.7% (inactive) and 11.3% (inactive),5.85% (inactive) and -7.35% (inactive),-0.6% (inactive) and -27.6% (inactive),4.35% (inactive) and -1.8% (inactive),4.4% (inactive) and 10.6% (inactive)
CCN(CC)C(=O)N1CN(c2ccccc2)C2(CCN(CCCC3(c4ccc(F)cc4)OCCO3)CC2)C1=O,24.7% (inactive),24.1% (inactive),48% (inactive),19.7% (inactive),23.8% (inactive),49.9% (inactive)
[Cu+2].[O-]c1ccc2ccccc2c1N=Nc1ccccc1.[O-]c1ccc2ccccc2c1N=Nc1ccccc1,-70.1% (inactive),-13.1% (inactive),-13.1% (inactive),-15.9% (inactive),2.4% (inactive),-12.2% (inactive)
CC(C)CCN(CCC(C)C)CC(O)c1ccc(Br)cc1 (stereo not given),5.1% (inactive),-13.1% (inactive),6.1% (inactive),-47.5% (inactive),-15.6% (inactive),0.35% (inactive)
CC[C@H]1CN2CCc3c([nH]c4ccccc34)[C@@H]2C[C@@H]1/C(=C\OC)C(=O)OC,8.45% (inactive),3.8% (inactive),18.6% (inactive),9.35% (inactive),21.6% (inactive),0.65% (inactive)
CC(C)C1CN1CC(O)Cn1ccnc1[N+](=O)[O-] (stereo not given),-15.2% (inactive),-17.8% (inactive),-19.1% (inactive),0% (inactive),7.35% (inactive),-19.2% (inactive)
CCCCN1CCC2(CC1)COCc1ccccc12,57.2% (inactive),34.3% (inactive),42% (inactive),28.7% (inactive),54.9% (inactive),44.1% (inactive)
OCC(Br)(Br)Br,44.4% (inactive),-4.3% (inactive),19.5% (inactive),3.7% (inactive),-2.55% (inactive),27.9% (inactive)
Cc1nc(N)nc(N)c1CCCOc1ccc(NC(=O)c2cccc(S(=O)(=O)F)c2)cc1,33.2% (inactive),25.9% (inactive),15.4% (inactive),19.2% (inactive),-4.45% (inactive),30.4% (inactive)
COC(C)CCOC(=O)Cc1ccccc1 (stereo not given),16.1% (inactive),-5.25% (inactive),-0.15% (inactive),-41% (inactive),13.4% (inactive),5.25% (inactive)
